Our source for the z-score values is PubChem BioAssay.

Calls of active or inactive are those of the source.

This assay can be described thus: growth of efflux-deficient E. coli DRC39 – strain DRC39, OD650, 24 h, E. coli filamentation inducers, primary screen (AID 1178).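 Further: growth measured as culture turbidity by optical density at 650 nm; test concentration not given here.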 The note with it: E. coli DRC39 acrAB, higher = more signal, called active from +8 up or from −8 down.
On to `CC(C)(C)N1CC=CC23O[C@@H]4/C=C\CCCOC(=O)C4[C@H]2C(=O)N(CCCCCO)[C@@H]3C1=O` (stereo partly drawn), for which the z-score is 0.0531 (inactive).

As to `COCCCNC(=O)[C@@]1(CCS(=O)(=O)c2ccccc2)COC(c2ccc(OCCCO)cc2)=N1`, the z-score was 0.199 (inactive).

On to `O=C1NC(=O)C2C1C=CC(C(O)c1ccc(B(O)O)cc1)N2Nc1ccc(Cl)cc1Cl` (stereo not drawn), for which the z-score was 0.0436 (inactive).

Consider `CCOc1cc(C(O)C2C=CC3C(=O)N(c4ccccc4)C(=O)C3N2Nc2ccccc2F)ccc1O` (stereo not drawn), for which the z-score is -0.223 (inactive).

As for `O=C1OCCC=C[C@H]2OC34C=CCN(c5ccc6ccccc6c5)C(=O)[C@H]3N(CCO)C(=O)[C@@H]4C12` (stereo partly drawn), the z-score was -1.26 (inactive).

As to `CN(C)CCCNC(=O)[C@@]1(Cc2ccccc2I)c2ccccc2C(=O)N(C2CCCCC2)[C@H]1c1ccc(CO)cc1`, the z-score is 0.675 (inactive).

As for `COc1ccc(C#Cc2ccc3c(c2)[C@]2(C(=O)N3)[C@H](C(=O)O)[C@H]3C(=O)O[C@H](c4ccccc4)[C@H](c4ccccc4)N3[C@@H]2c2ccccc2OCCO)cc1`, the z-score is 0.761 (inactive).

As to `COCCOC(=O)N1C(=O)[C@@]2(c3cc(C#CC4(O)CCCCCC4)ccc31)[C@H](c1ccc(O)cc1)N1[C@H](c3ccccc3)[C@H](c3ccccc3)OC(=O)[C@H]1[C@@H]2C(=O)N1CCCCCCC1`, the z-score is -0.298 (inactive).

On to `[N-]=[N+]=Nc1ccccc1[C@@H]1OC(c2ccc(OCCCO)cc2)=N[C@]1(Cc1ccccc1)C(=O)NCCN1CCOCC1`, for which the z-score was 0.826 (inactive).

Regarding `CCCCC(O)C1C=CC2C(=O)N(c3ccccc3)C(=O)C2N1Nc1ccccc1` (stereo not drawn), the z-score is -0.407 (inactive).

For the molecule `CC=CC(O)C1C=CC2C(=O)NC(=O)C2N1Nc1ccc(Cl)cc1Cl` (stereo not drawn), the z-score is -0.427 (inactive).

As for `COC(=O)[C@H](Cc1ccccc1)N1CC2=CCCC=C[C@@H]2[C@H]1[C@H](O)Cc1ccccc1`, the z-score is -0.337 (inactive).

Take `Cc1ccc(S[C@]2(C(=O)NC(C)C)CC(=O)N(C3CCCCC3)[C@@H]2c2ccc(CO)cc2I)cc1`: the z-score is 0.384 (inactive).

On to `CCCNC(=O)[C@@]1(c2ccc([N+](=O)[O-])cc2)CC(=O)N(C(C)C)[C@@H]1c1ccc(CO)cc1`, for which the z-score was 0.388 (inactive).

Regarding `COC(=O)[C@@]1(Cc2ccc(OC)cc2)[C@H]2c3cc(C(=O)N(C)C)[nH]c3C[C@H]2CN1C(=O)c1ccccc1`, the z-score was -0.151 (inactive).

Take `O=C1N(CCS(=O)(=O)c2ccccc2)c2ccccc2C[C@]12N=C(c1ccc(OCCCO)cc1)O[C@@H]2c1ccccc1`: the z-score is 0.39 (inactive).

`CC1=C([C@H](O)CCc2ccccc2)[C@H](CO)n2c(=O)n(-c3ccccc3)c(=O)n2C1`: the z-score was 1.19 (inactive).

Regarding `O=C1O[C@H](Cc2ccccc2)[C@@H]2[C@H]3C=CCCC=C3CN2[C@H]1Cc1ccc(O)cc1`, the z-score is 0.616 (inactive).

Turning to `CN(C)c1ccc(C(O)C2C=CC3C(=O)N(Cc4ccccc4)C(=O)C3N2n2cnnc2)cc1` (stereo not drawn), the z-score is 0.0571 (inactive).

As to `COC(=O)[C@@]1(Cc2ccc(F)cc2)[C@H]2c3cc(C(=O)N(C)C)n(CCc4ccc(O)c(O)c4)c3C[C@H]2CN1C(=O)c1ccccc1`, the z-score was -0.0718 (inactive).

Consider `CCCC[C@H]1C[C@@H]1[C@@H]1N(C(C)=O)[C@H](c2cccc(OC)c2)CC12CC2`, for which the z-score is -0.083 (inactive).

Regarding `CC(=O)OCC1C2CC[C@H]3C(OCc4ccc(F)cc4C(F)(F)F)OC[C@]4(C)[C@H]3C2=C(CN4C(=O)OC(C)(C)C)[C@H](C)C1COC(C)=O` (stereo partly drawn), the z-score was -1.47 (inactive).

Consider `COc1ccccc1CN1C(=O)c2ccccc2[C@](Cc2ccccc2I)(C(=O)NCC(C)C)[C@@H]1c1ccc(CO)cc1`, for which the z-score was 1.05 (inactive).

In the case of `C[N+](C)(C)CCCC[C@@H]1NC(=O)[C@@H]2C[C@H](C(=O)NCc3ccc(F)cc3)[C@H](c3ccc(O)cc3)N2C1=O`, the z-score was 0.426 (inactive).

In the case of `CN1C(=O)C2C(C1=O)C1C=C(CCCO)C2C(C2CC2)N1Cc1cccc(OC(F)(F)F)c1` (stereo not drawn), the z-score was 0.492 (inactive).

For the molecule `COC(=O)[C@@]1(Cc2ccccc2)[C@H]2c3cc(C(=O)N(C)C)n(Cc4ccc(S(C)(=O)=O)cc4)c3C[C@H]2CN1C(=O)c1ccccc1`, the z-score was -1.1 (inactive).

Take `O=C1c2ccccc2[C@@]2(Cc3ccccc3N(Cc3ccccc3)C2=O)[C@H](c2ccc(CO)cc2)N1Cc1ccccc1Cl`: the z-score is 0.134 (inactive).

As for `O=C1C[C@@](C(=O)NCc2ccccc2)(c2ccc([N+](=O)[O-])cc2)[C@@H](c2ccc(CO)cc2)N1C1CCCCC1`, the z-score was 0.639 (inactive).
